Assay results reported in PubChem BioAssay AID686978 (National Center for Advancing Translational Sciences (NCATS), 2013).
Out of some 420,000 compounds screened, about 64,000 (15%) were called active. Inconclusive results (about 27%) are left out. A selection follows. A number with no mark means an inactive call. Calls follow the shape of the dose curve; as a rule, active = well fitted inhibition curve with a large enough effect; inconclusive = small, poorly fitted or top-dose-only effect; inactive = flat fitted curve, though single readings scatter.

Experiment: qHTS for Inhibitors of human tyrosyl-DNA phosphodiesterase 1 (TDP1): qHTS in cells in absence of CPT; also: nearly all actives have a fitted effect of over 55% in size
Details: DT40 Tdp1-/- hTDP1 cells, no CPT, ATP luminescence, 48 h; activity change, negative = growth inhibition: at 46.2 µM (top of the series)
Summary of the method: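 Seeded 400 DT40-hTDP1 cells/well (vehicle DMSO, no 20 nM CPT); pinned compounds; ≥48 hr at 37 °C; CellTiter-Glo luminescence as viability measure.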
% is scaled to controls: 0 for no effect and ±100 for the full control effect; potency is read from the fitted curve at half-maximal effect.

In order of rising “activity change, negative = growth inhibition” value:
1. O=C(c1ccc(CN2CCOCC2)cc1)N1CCN(c2ccccc2F)CC1  -29.9%
2. CC(C(=O)N1CCN(c2ccccc2F)CC1)c1ccc([N+](=O)[O-])cc1 (stereo unspecified)  -28.8%
3. CCOC(=O)[C@H]1CCC[C@@H](NS(=O)(=O)c2ccc(NC(C)=O)cc2)C1  -27.8%
4. Brc1ccccc1C1Nc2cccc3cccc(c23)N1  -26.5%
5. COc1ccc(/C=C/C(=O)Nc2cccnc2)cc1OC  -26.5%
6. CCOC1=C2CN(S(=O)(=O)c3ccc(C)cc3)[C@H](c3cccs3)C[C@H]2[C@H]2C(=O)N(c3ccccc3)C(=O)[C@H]2C1  -26.4%
7. Cc1ccc(S(=O)(=O)NCc2cn3ccsc3n2)c(C)c1  -25.2%
8. COc1ccc(C(=O)O)cc1S(=O)(=O)NC1CCN(Cc2ccccc2)CC1  -23.7%
9. CCOc1ccc(C(C(=O)NCCOC)N(CCOC)C(=O)CCC(=O)Nc2ccccn2)cc1 (stereo unspecified)  -22.5%
10. COc1ccc(-c2nc3n(c2Br)CCC3)cc1  -21.5%
11. CCc1nc2ccc(C(=O)N3CCN(S(=O)(=O)CC)CC3)cn2c1N(C=O)CCC(C)C  -19.4%
12. O=C(Cc1ccc(F)cc1)NC1CCCC1  -18.7%
13. CC(NC(=O)COC(=O)c1ccc(Cl)cc1O)c1ccc(F)cc1 (stereo unspecified)  -15.9%
14. O=C(Nc1cccc(Cl)c1)c1cc([N+](=O)[O-])ccc1N1CCN(CCO)CC1  -10.6%
15. CN(C)/N=C/c1cc(Cl)cc([N+](=O)[O-])c1O  -9.36%
16. Cc1ccc(C23CC4CC(CC(C(=O)NCC(=O)O)(C4)C2)C3)cc1  -8.94%
17. CCc1nc2c(OCC(=O)C(C)(C)C)cccn2c1N(C)C(=O)c1ccccc1F  -8.92%
18. COC(=O)CSc1nnc(-c2cccnc2)o1  -7.69%
19. CCOc1ccc(NC(=O)CN(C)C(=O)c2c(C)noc2C)cc1OCC  -7.57%
20. COc1ccc(COC(=O)N/N=C(\C)CC(=O)Nc2ccc(Cl)cc2)cc1  -6.88%
21. O=C(CNC(=O)c1ccco1)OCC(=O)c1ccccc1  -5.78%
22. CCc1nc2c(OCC(N)=O)cccn2c1N(C)C(=O)c1ccc(OC)cc1  -5.74%
23. CC(=O)Nc1ccc(NC(=O)CS(=O)(=O)c2cn(CC(=O)N3CCCCC3)c3ccccc23)cc1  -5.42%
24. COC(=O)c1cc(NC(=O)CN2CCN(C(C)=O)CC2)cc(C(=O)OC)c1  -5.06%
25. Cn1nnnc1SCC(=O)Nc1nc2ccccc2s1  -4.07%
26. N#CC1(NC(=O)COc2ccc3oc4ccccc4c3c2)CCCCC1  -3.82%
27. Cc1ccn2c(=O)nc(SCC(=O)NCc3ccc(F)cc3)nc2c1  -3.12%
28. CCC(=O)NNc1cc(=O)c2c(=O)n(C)c(=O)n(C)c2[nH]1  -2.61%
29. CCS(=O)(=O)C1=NSC2=NC(=O)/C(=C\c3cc(C)n(-c4cccc(OC)c4)c3C)C(=N)N21  -2.54%
30. CCc1ccc(NC(=O)CS(=O)CC(=O)N2CCN(c3ccccc3F)CC2)cc1 (stereo unspecified)  -0.775%
31. CCOC(=O)N1CCN(C(=S)Nc2ccc(C)cc2C)CC1  -0.122%
32. CCOc1ccccc1N(CC(=O)Nc1ccccc1C(=O)OC)S(C)(=O)=O  0.517%
33. CCOc1ccc(C(=O)NC2CCN(CC(=O)NCc3cccs3)CC2)cc1  0.552%
34. Cc1noc(C)c1C(=O)Nc1ccccn1  1.03%
35. O=C(NC(Cc1ccccc1)C(=O)O)/C(=C\c1ccccc1)NC(=O)c1ccco1 (stereo unspecified)  2.76%
36. Cc1cccc(NC(=S)N2CCC(O)CC2)c1C  3.36%
37. COc1ccccc1OC(C)C(=O)Nc1ccc(S(=O)(=O)Nc2nccs2)cc1 (stereo unspecified)  3.49%
38. CCOC(=O)C1CCN(c2ccc(C(=O)O)cc2[N+](=O)[O-])CC1  3.97%
39. COc1cc2[nH]c(=O)n(CCC(=O)NC3CCN(Cc4ccccc4)CC3)c(=O)c2cc1OC  5.02%
40. CC1(C(=O)O)CCC(C(=O)Nc2ccc(Cl)c(Cl)c2)C1(C)C (stereo unspecified)  9.89%
41. Cc1c(C=O)c2ccccc2n1CC(=O)O  10.6%
42. CN(CC(=O)NC1CCCC1)S(=O)(=O)c1cnc[nH]1  11.5%
43. Cc1ccc(C(=O)NCCc2nnc(SCC(=O)Nc3cccc(C(=O)O)c3)n2C)cc1  14.4%

With `CCCCN(C=O)c1c(CC)nc2c(OCCC3CCCCC3)cccn12` the Potency was 9.2 µM (active).
In the case of `CCc1nc2c(OCCC3CCCCC3)cccn2c1N(C)C(=O)c1ccco1`, the Potency is reported as 16.4 µM (active).
With `CCCCN(C=O)c1c(CC)nc2c(OCc3ccccc3C(=O)OC)cccn12` the Potency was 20.6 µM (active).
For `COc1cc(C(=O)NC2CCN(Cc3ccccc3)CC2)cc(Cl)c1OC(C)C`, the Potency was 20.6 µM (active).
With `COC(=O)c1cccc(NC(=O)CN2CCC(NC(=O)c3cc(OC)c(OC)c(OC)c3)CC2)c1` the Potency was 16.4 µM (active).
With `COc1ccc(/C=C/C(=O)Nc2ccc(C34CC5CC(CC(O)(C5)C3)C4)cc2)cc1OC` the Potency was 1.3 µM (active).
For `CCC(=O)c1ccc(N2CCN(C(=O)c3cc([N+](=O)[O-])ccc3F)CC2)c(F)c1`, the Potency was 16.4 µM (active).
With `CCOC(=O)N1CCN(c2cc(C)c([N+](=O)[O-])cc2F)CC1` the Potency was 16.4 µM (active).
